Compound activity (PubChem)
Pf Dd2 growth: inhibitors of Plasmodium falciparum Dd2 growth; Potency, µM (series often up to 28.9 µM), usual class: inhibitors; P. falciparum Dd2 growth, SYBR Green, 72 h; actives 4.3% (n = 120,000); AID 1347417; active = well fitted inhibition curve with a large enough effect; also: nearly all actives have a fitted effect of over 65% in size
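Readout: SYBR Green fluorescence, 485 nm excitation, 535 nm emission, after ~16 h lysis at 37C. Before that, Dd2-infected red cells (2.5% hematocrit) grew 72 h with compound, 29 uM top final concentration.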
Hits are given with their value; . = inactive; [ ] = remark or other dose. This excerpt belongs to a sample that is enriched for hits.

SMILES	Pf Dd2 growth
CCOc1ccccc1CNC(=O)CSc1nnc(C)c2c(C)n(-c3ccccc3)nc12	.
CCC(C)NC(=O)c1ccc2c(c1)N(Cc1cccc(Cl)c1)C(=O)c1ccccc1S2=O (stereo not drawn)	.
CC(C)CC(=O)N1CCCC(c2nc(-c3cccnc3)no2)CCNC(=O)CC1 (stereo not drawn)	.
Cc1cc(OCCN(C)C)c(C)c2c1CC[C@@H]([C@H](C)C(=O)NCc1ccccc1)C2	.
O=C(COc1ccc(Cl)cc1)Nc1cccc(-c2nnc3n2CCCC3)c1	3.16µM
COc1ccccc1NC(=O)c1c(NC(=O)Cc2ccccc2)sc2c1CCC(C(C)(C)C)C2 (stereo not drawn)	.
COc1ccc(NC(=O)N2CCc3c([nH]c4ccc(OC)cc34)C2c2ccc(OC)cc2)cc1 (stereo not drawn)	4.5µM
CS(=O)(=O)N1CCC(C2CCN(Cc3ccsc3)C2)CC1 (stereo not drawn)	.
CC1=NOC2(CCCN(C(=O)c3ccccc3)C2)C1 (stereo not drawn)	.
COc1ccc(CCC(=O)NCc2ccc3c(c2)CCN3C(=O)c2ccccc2)cc1	6.31µM
O=C1CC(c2ccccc2)N(C(=O)CNS(=O)(=O)Cc2ccccc2)CCCCCN1 (stereo not drawn)	.
CNc1cc(C2CC(NC(=O)CCn3c(C)cccc3=O)C2)nc(N)n1 (stereo not drawn)	.
COc1ccc(CNC(=O)C(=O)NCC(c2ccco2)S(=O)(=O)c2ccc(C)cc2)cc1 (stereo not drawn)	.
O=C(NC1CCN(c2cc(-c3ccc(F)cc3)[nH]n2)C1)c1ccccc1 (stereo not drawn)	.
COc1ccc(-n2c(C)c(C(C)=O)c3cc(OC(=O)COc4ccccc4)ccc32)cc1	.
Cc1noc(C)c1S(=O)(=O)N(CC(=O)Nc1ccc(C(F)(F)F)cc1)c1ccc(C(C)C)cc1	11µM
CCCN1CCC2(CC1)Cc1ccccc1CN(C(=O)C(C)C)C2	.
O=C(C1CCC(Cn2c(=O)c3sccc3n(Cc3cccc(F)c3)c2=O)CC1)N1CCCCC1 (stereo not drawn)	8.9µM
CN(C(=O)Cc1ccccn1)C1CCCc2ccccc21 (stereo not drawn)	.
COc1ccc(-c2nccc3c(=O)cc(N4CCOCC4)oc23)cc1OC	.
Cc1noc(C)c1-c1cc2cc(C(C)C)oc2c(NC2CCOCC2)n1	11µM
Oc1cccc(Nc2ncnc3sc4c(c23)CCCC4)c1	.
CN(C)CC(=O)N1Cc2ccccc2CC2(CCCCN2C)C1 (stereo not drawn)	.
COC(=O)[C@@H]1Cc2ncn(Cc3ccc(OC)cc3)c2CN1Cc1ccc(F)cc1	.
Cc1ccc([C@H]2C[C@@H](O)[C@@H](O)[C@@H]2NC(=O)C2CC2)cc1	.
SMILES	Pf Dd2 growth
CC(C)c1ccc(CN2C[C@@H]3C(=O)N(CCCN4CCCC4=O)C(=O)[C@@H]3C2)cc1	.
Cc1oc2c(c1C(=O)N1CCOCC1)CN(CCC(C)C)CC2	.
Cc1ccc(S(=O)(=O)Nc2nc3n(n2)C(c2ccccc2Cl)C=C(c2ccccc2)N3)cc1 (stereo not drawn)	.
COc1cccc(NC(=O)NC[C@H]2O[C@H](Cc3cc(-c4ccc(F)cc4)on3)CC[C@@H]2O)c1	.
Cc1cccc(C)c1NC(=O)Cn1nc2n(c1=O)CCCC2	.
CC(C)c1nnnn1[C@H]1CO[C@H]2[C@@H]1OC[C@H]2OC(=O)Nc1cccc(C#N)c1	.
COCCOC1CN(C2CCN(C(=O)Nc3ccccc3F)CC2)C12CCCCC2 (stereo not drawn)	.
CN(C)CCNC(=O)C[C@H]1NC(=O)c2ccccc2NC1=O	.
Cc1ccc2c(c1)N(CCCC(=O)N1CCc3c(nc4cc(-c5ccccc5)[nH]n4c3=O)C1)C(=O)CO2	.[5.79 µM]
CCCCN(C)CCCNC(=O)Cn1ncc2c3ccccc3n(Cc3cc(C)ccc3C)c2c1=O	0.45µM
Cc1cccc(NC(=O)N2CCn3nnc(CCC(=O)NC4CC4)c3C2)c1	.
O=C(Nc1ccc2c(c1)OCCO2)C1CN(S(=O)(=O)C2CC2)CC12CCCCC2 (stereo not drawn)	3.2µM
NC(=O)N1CCCC1C(=O)N1CCC(c2cc(Cc3ccccc3)[nH]n2)CC1 (stereo not drawn)	.
Cc1ccc(N2CCC(NC(=O)c3ccccc3C)C2=O)cc1 (stereo not drawn)	.
COC[C@@H]1CN(Cc2ccc(OC)c(OC)c2)C[C@H]1c1ccncc1	.
O=C(N[C@H](Cc1ccccn1)C1CC(O)C1)c1cccc2c1NCCC2 (stereo partly drawn)	.
COCCN1CCCC2(CCN(C(=O)CCn3ccc(C)n3)C2)C1=O (stereo not drawn)	.
O=C(NCc1ccc(F)c(Cl)c1)c1cccc2c1CCN2C(=O)C1CC1	.
COCc1nnc2n1CCC(NC(=O)COc1ccc(Cl)cc1)CC2 (stereo not drawn)	.
COc1ccc(-c2noc(CC3CCN(C(=O)CCc4cccc(OC)c4)CC3)n2)cc1	.
COCCNC(=O)C[C@@H]1O[C@H](CNC(=O)Nc2cccc(F)c2)[C@@H](O)[C@H]1O	.
CCOC(=O)c1c(C)n(-c2ccccc2)c2ccc(OC(=O)COc3ccccc3)cc12	.
CCn1cc2nc(SCc3cccc(C(F)(F)F)c3)n(Cc3ccc(C)cc3)c(=O)c2n1	10µM
Cc1ccc(C(=O)N2CCC3(C2)C(=O)Nc2ccccc23)cc1 (stereo not drawn)	.
COc1cccc(C(=O)c2cn(CC(=O)NCc3ccccc3Cl)c3nc(C)ccc3c2=O)c1	.
SMILES	Pf Dd2 growth
Cc1ccc(S(=O)(=O)N2CCC(CCC(=O)NC3CCS(=O)(=O)C3)CC2)cc1 (stereo not drawn)	.
CCC1(O)CCC12CCN(C(=O)c1cccc(C)c1)CC2 (stereo not drawn)	.
Cc1cccc(C(=O)Nc2cccc(C3OC(=O)N(Cc4ccccc4)C3C(=O)N3CCOCC3)c2)c1 (stereo not drawn)	.
O=C(C[C@@H]1C[C@H]2O[C@H](CNC3CCCC3)[C@@H](O)[C@H]2O1)N1CCC(F)(F)C1	.
COC(=O)[C@@H]1Cc2ncn(Cc3ccc(Cl)cc3)c2CN1S(=O)(=O)c1ccc(NC(C)=O)cc1	.
CN(C)c1ccc(CN2Cc3[nH]cnc3C[C@H]2c2nc(-c3ccccc3)no2)cc1	.
CC1Cc2cc(S(=O)(=O)NCc3ccccc3)ccc2N1C(=O)C1CCC1 (stereo not drawn)	3.5µM
CCn1cc2nc(SCc3cccc(Cl)c3)n(Cc3ccc(C)cc3)c(=O)c2n1	.
COc1ccccc1C(=O)N1CCc2nc(C3CC3)nc(-c3ccc(Cl)cc3)c2C1	11.2µM
Cc1cc(C)c(Cn2c3ccccc3c3cnn(CC(=O)NCc4ccccn4)c(=O)c32)c(C)c1	10µM
Cc1ccc(N(CC(=O)Nc2ccc(OC(F)(F)F)cc2)S(=O)(=O)c2c(C)noc2C)cc1	.
Cc1ccc(CN2CCc3nc(N(C)C)[nH]c(=O)c3CC2)cc1C	.[5.79 µM]
Cc1ccc(-c2nnc([C@H]3CCN(c4nccc(C(F)(F)F)n4)C3)o2)cc1	.
Cc1cccc(C)c1NC(=O)c1ccc2c(c1)N(Cc1cccc(Cl)c1)C(=O)c1ccccc1S2=O (stereo not drawn)	.
Cc1ccc(C(=O)N2CCc3sc(C(=O)NC(C)c4ccccc4)cc3C2)cc1 (stereo not drawn)	7.1µM
CCSc1nc(-c2ccccc2F)nc2c1Cc1c(CO)cnc(C)c1O2	.
CCc1ccccc1Nc1sc(C(=O)c2ccccc2)c(N)c1S(=O)(=O)c1ccccc1	11µM
CN1CC2(CCN(C(=O)c3ccccc3C3CCNC3)CC2)CC1=O (stereo not drawn)	.
O=C(Cc1cccc(F)c1)N1CCCC(c2nc(C3CCOCC3)no2)C1 (stereo not drawn)	.
COc1ccccc1CNc1nc2ccccc2c2nc(-c3cccc(C)c3)nn12	.
O=C(Cn1cc(SCc2ccccc2F)c2ccccc21)N1CCCC1	.
CC[C@H]1CN(C(=O)Nc2cccc(C(F)(F)F)c2)CC[C@H]1CC(=O)N(CC)C(=O)NCCCN(C)C	.
O=c1[nH]c(C2CCCN(CC3CC3)C2)nn1-c1ccccc1 (stereo not drawn)	.
O=C(Cc1ccccn1)N1CCC2(CC1)Cc1ccccc1NC2=O	.
COc1ccc(NC(=O)c2c(NCc3cccs3)sc3c2CCC(C)C3)c(OC)c1 (stereo not drawn)	10µM
Cc1cccc(C(=O)Nc2sc3c(c2C(=O)Nc2ccccc2)CCC3)c1	.
